Assay results published in PubChem BioAssay (Tox21).
Results filed as inconclusive are left out. Values without a mark were called inactive. The source made the active and inactive calls. The call rests on the fitted dose curve; in most records, active means well fitted activation curve with a large enough effect in the repeat runs; inconclusive means weak or mixed curves; inactive means flat fitted curve, though single readings scatter.
On the % scale 0 is the no-effect control and ±100 the full control effect; potency means the concentration at half of the fitted maximal effect.

Test: Caspase-3/7 induction in HepG2 cells by small molecules, qHTS assay (AID 1346978); further: nearly all actives have a fitted effect of over 15% in size
Conditions: HepG2 caspase-3/7 activation, Caspase-Glo luminescence, 17 h; series mostly up to 92.4 µM; caspase activation: at the top concentration
Excerpt: National Center for Advancing Translational Sciences [NCATS] NIH Chemical Genomics Center [NCGC] U.S. Environmental Protection Agency [EPA] National Institutes of Environmental Health Sciences [NIEHS] National Toxicology Program [NTP] Assay overview: Apoptosis is a process of programmed cell death and plays a central role in the development of multicellular organisms. It is a highly regulated process and induces cell death by activating caspases, which are the members of cysteine aspartic acid-specific protease (caspase) family. Caspases involved in apoptosis are classified by their mechanism of action as initiator caspases (caspase-2, -8, -9 and -10) and executioner caspases (caspase-3, -6, and -7). Inhibition of apoptosis results in number of cancers, autoimmune diseases, inflammatory diseases and viral infection. To identify small molecule compounds that induce apoptosis, a homogeneous, luminescent Caspase-Glo 3/7 assay was used. Wild type HepG2 cells were used to screen Tox21 libraries for identifying caspase-3/7 activity inducers.
Assay Protocol Summary: HepG2 cells were dispensed at 2,000 per well in 5uL of culture medium into white solid bottom 1536-well plates (Corning Life Sciences, Corning, NY) using a Multidrop Combi (Thermo Scientific, Waltham, MA) dispenser. The assay plates were incubated at 37 C and 5% CO2 for 5hr, and then 23nL of compounds dissolved in DMSO and positive control were transferred using a Pintool station (Wako, San Diego, CA). The assay plates were incubated at 37C and 5% CO2 for 17hr. For caspase-3/7 activity read, 4uL of Caspase-Glo 3/7 reagent (Promega Corporation, Madison, WI) was added to each well of the assay plates using Flying Reagent Dispenser (FRD, Aurora Discovery, San Diego, CA) and incubated the assay plates at room temperature for 30min. The luminescence signal was quantified using a ViewLux plate reader (Perkin Elmer, Shelton, CT).
In the case of `CCCN(CCC)c1c([N+](=O)[O-])cc(C(F)(F)F)c(N)c1[N+](=O)[O-]`, the Potency is reported as 60.9 µM (active).
With `[O-][n+]1ccccc1SSc1cccc[n+]1[O-]` the Potency was 0.291 µM (active).
With `O=C(Nc1cccc(Cl)c1)OCC#CCCl` the “caspase activation” value was 12.5%.
With `CN1CCC(Nc2ncc3ncnc(Nc4ccc(F)c(Cl)c4)c3n2)CC1` the “caspase activation” value was 4.36% [at 42.5 µM].
For `CSc1ccc(/C=C2/C(C)=C(CC(=O)O)c3cc(F)ccc32)cc1`, the “caspase activation” value was 2.27% [at 42.5 µM].
With `O=C(NO)C1(NS(=O)(=O)c2ccc(Oc3ccc(F)cc3)cc2)CCOCC1` the “caspase activation” value was -4.85%.
With `CCC(C)Nc1ccc(NC(C)CC)cc1` (stereo not given) the “caspase activation” value was -14.7%.
With `CCCCCCCCCCC=O` the “caspase activation” value was -0.0711%.
In the case of `CC(C)CCCCCCCCCCCCCCC(=O)O`, the “caspase activation” value is reported as 0.0421%.
For `O=CC=C(c1ccccc1)c1ccccc1`, the “caspase activation” value was -6.1%.
In the case of `Clc1ccc2cc3ccccc3cc2c1`, the “caspase activation” value is reported as -2.63%.
`CCN1/C(=C/C=C/c2sc3ccccc3[n+]2CC)Sc2ccccc21` showed a caspase activation of -8.48% [at 19 µM].
For `CCN(Cc1cccnc1)C(=O)c1cccc(Cl)c1[C@]1(C)C(=O)N(Cc2ccc(OC)cc2OC)c2ccc(Cl)cc21`, the “caspase activation” value was -2.03%.
With `CCN(C(=O)c1cc(C)cc(OC[C@H](C)Nc2ccncc2)c1)C(C)C` the “caspase activation” value was -0.433% [at 42.5 µM].
In the case of `O=C(Nc1cccc([N+](=O)[O-])c1)c1cc2ccccc2cc1O`, the “caspase activation” value is reported as -13.4%.
For `O=C(c1ccc(O)cc1O)c1ccc(O)cc1O`, the Potency was “inactive”.
In the case of `Clc1ccc2n[nH]nc2c1`, the “caspase activation” value is reported as 0.158%.
With `CCN(C(=O)N(CC)c1ccccc1)c1ccccc1` the “caspase activation” value was 2.19%.
With `Cc1cc(CCN2CCN(c3nsc4ccccc34)CC2)cc2c1NC(=O)CC2(C)C` the “caspase activation” value was -8.05%.
With `Cc1c(C)c2c(c(C)c1O)CCC(C)(COc1ccc(CC3SC(=O)NC3=O)cc1)O2` (stereo not given) the Potency was “inactive”.
With `N#CSc1ccc(N)c([N+](=O)[O-])c1` the “caspase activation” value was -5.79%.
In the case of `CCOC(=O)O[C@H](C)OC(=O)c1ccc2c(c1)cc(C(=O)NC1CCN(C(C)C)CC1)n2Cc1cc(-c2ccc(Cl)s2)on1`, the Potency is reported as 45.4 µM (active).
In the case of `ON=C1CCCC1`, the “caspase activation” value is reported as 0.49%.
For `CC(C)OC(=O)c1cc2c(OCC(O)CNC(C)(C)C)cccc2[nH]1` (stereo not given), the “caspase activation” value was 1.66% [at 42.5 µM].
With `Nc1c(Cl)cc(Cl)cc1Cl` the “caspase activation” value was 1.35%.
In the case of `N/C(=N\N=C\c1ccc(Cl)cc1)N/N=C/c1ccc(Cl)cc1`, the “caspase activation” value is reported as 2.87% [at 42.5 µM].
In the case of `CCC(N)(CO)CO`, the “caspase activation” value is reported as -2.03%.
With `CCCCCCCC(=O)[O-].CCCCCCCC(=O)[O-].[Zn+2]` the “caspase activation” value was 2.39% [at 42.5 µM].
For `CCCCCCCCCCCCCCCC(=O)OC[C@H](O)[C@H]1OC(=O)C(O)=C1O`, the “caspase activation” value was -0.666%.
For `Nc1nc2ccccc2n1Cc1ccc(F)cc1`, the “caspase activation” value was -0.42% [at 42.5 µM].
In the case of `O=C(O)c1c(Cl)cccc1Cl`, the “caspase activation” value is reported as -2.09%.
In the case of `CC[C@@]1(O)C(=O)OCc2c1cc1n(c2=O)Cc2cc3c(CN(C)C)c(O)ccc3nc2-1`, the Potency is reported as 4.22 µM (active).
With `Fc1ccc([C@@H]2CCNC[C@H]2COc2ccc3c(c2)OCO3)cc1` the “caspase activation” value was 5.91% [at 42.5 µM].
In the case of `NC(=O)CC[C@@H]1NC(=O)[C@H](Cc2ccccc2)NC(=O)[C@H](Cc2ccc(O)cc2)NC(=O)CCSSC[C@@H](C(=O)N2CCC[C@H]2C(=O)N[C@@H](CCCN=C(N)N)C(=O)NCC(N)=O)NC(=O)[C@H](CC(N)=O)NC1=O`, the “caspase activation” value is reported as 0.154% [at 42.5 µM].
In the case of `N=C1N=C(N)c2cc3ccccc3cc21`, the Potency is reported as 45.8 µM (active).
For `CCCCCOC(=O)CCCC`, the “caspase activation” value was -0.754%.
In the case of `Cc1nc(-c2ccc3c(c2)CCN(CCC2CCC(NC(=O)/C=C/c4ccc(F)cc4)CC2)CC3)no1` (stereo not given), the “caspase activation” value is reported as 1.52% [at 42.5 µM].
With `C[n+]1cc2c3c(ccc2c2ccc4cc5c(cc4c21)OCO5)OCO3` the Potency was 3.66 µM (active).
In the case of `O=C1Cc2cc(CCN3CCN(c4nsc5ccccc45)CC3)c(Cl)cc2N1`, the “caspase activation” value is reported as -1.62% [at 42.5 µM].
For `C/C=C(\C)C(=O)OCc1ccccc1`, the “caspase activation” value was 0.436%.
